Each structure is given as a SMILES string. Hit rate of the full screen: of about 280,000 compounds, about 50 (0.02%) were called active. This is one part of a sample in which actives are shown more often than they occur. Potency and affinity values are given separately. Values without a mark were called inactive. Rule as the data show it: active = activation above about 50% (passing the limit was not always enough); inactive = the rest.

The target of the experiment is Kappa-type opioid receptor (Homo sapiens) (UniProt P41145). Briefly: kappa opioid receptor activators – cell-based, luminescence, uHTS, primary screen (AID 1777). Conditions: KOR beta-arrestin recruitment, at 10 µM, stronger effect = higher value.
Sequence of Kappa-type opioid receptor (Homo sapiens) (P41145 whole entry, looked up): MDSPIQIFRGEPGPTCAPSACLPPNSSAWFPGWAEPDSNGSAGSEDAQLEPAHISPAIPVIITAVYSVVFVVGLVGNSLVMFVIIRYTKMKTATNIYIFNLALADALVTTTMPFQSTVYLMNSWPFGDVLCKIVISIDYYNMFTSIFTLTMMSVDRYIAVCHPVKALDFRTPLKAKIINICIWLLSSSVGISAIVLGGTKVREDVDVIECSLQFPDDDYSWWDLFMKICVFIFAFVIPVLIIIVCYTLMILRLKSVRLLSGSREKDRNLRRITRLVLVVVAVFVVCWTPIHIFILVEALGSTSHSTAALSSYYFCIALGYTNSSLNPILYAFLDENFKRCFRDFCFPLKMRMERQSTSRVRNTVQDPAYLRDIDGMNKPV
In the case of `COc1ccc2nc(/N=C/c3c(O)n(-c4cccc(Cl)c4)c(=O)[nH]c3=O)sc2c1`, the activation is 2.9%.

With `COC(=O)N1CCN(C(=O)Cc2ccc(Cl)c(Cl)c2)C(CN2CCCC2)C1` (stereo not given), the activation is 91.3% (active). Turning to `COc1ccc(C(CNC(=O)Cc2ccc(Cl)c(Cl)c2)N2CCCCC2)cc1` (stereo not given), the activation was -2.4%. Consider `CCN1C(=O)N(CC)C(=O)C2(Cc3ccccc3N3CCN(c4ccccc4)CC32)C1=O` (stereo not given), for which the activation was 2.7%. For `COc1ccc(C(CNC(=O)Cc2ccc(Cl)c(Cl)c2)N(C)C)cc1` (stereo not given), the activation was -2.4%.

The values above are taken from PubChem BioAssay AID1777 (Sanford-Burnham Center for Chemical Genomics, 2009).
